Test system: replication-induced senescent mouse newborn dermal fibroblasts (NBF)
Experiment: relative cell viability of senescent cells (fraction); higher = less killing of senescent cells
Settings: 1 µM; 3 days
Experimental: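 Replication-induced senescent newborn mouse skin fibroblasts (NBFs) in 24-well plates were treated with a Selleck FDA-approved drug library at 1 µM for 3 days.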

**Q.** How did the relative cell viability turn out when CC1=C(/C=C/C(C)=C/C=C/C(C)=C/C(=O)O)C(C)(C)CCC1 [Tretinoin] was run?
**A.** Its relative cell viability is 0.466.

**Q.** With CC1(C)O[C@@H]2[C@@H](CO[C@@]3(COS(N)(=O)=O)OC(C)(C)O[C@@H]23)O1 [Topiramate] as the compound, how does the relative cell viability read?
**A.** The relative cell viability was 0.921.

**Q.** For O=C(O)C[C@H](O)C[C@H](O)/C=C/c1c(C2CC2)nc2ccccc2c1-c1ccc(F)cc1 [Pitavastatin Calcium], which relative cell viability is on record?
**A.** The relative cell viability was 1.08.

**Q.** Which relative cell viability does the source give for C=CCNC1=C2C[C@@H](C)C[C@H](OC)[C@H](O)[C@@H](C)/C=C(\C)[C@H](OC(N)=O)[C@@H](OC)/C=C\C=C(/C)C(=O)NC(=CC1=O)C2=O [Tanespimycin (17-AAG)] here?
**A.** The relative cell viability was 0.966.

**Q.** NC(=O)c1cnccn1 [Pyrazinamide] was tested. Which relative cell viability did it give?
**A.** The relative cell viability was 1.17.

**Q.** CC(C(=O)O)c1ccc(C(=O)c2cccs2)cc1 (configuration not stated) [Suprofen] was tested. Which relative cell viability did it give?
**A.** Its relative cell viability is 0.929.

**Q.** Which relative cell viability does the source give for CC(C)CN(C[C@@H](O)[C@H](Cc1ccccc1)NC(=O)O[C@H]1CCOC1)S(=O)(=O)c1ccc(N)cc1 [Amprenavir] here?
**A.** The relative cell viability was 1.06.

**Q.** For Cc1ccc(C(=O)Nc2ccc(CN3CCN(C)CC3)c(C(F)(F)F)c2)cc1C#Cc1cnc2cccnn12, which relative cell viability is on record?
**A.** Its relative cell viability is 0.964.

**Q.** Which relative cell viability does the source give for c1ccc2[nH]c(-c3cscn3)nc2c1 [Thiabendazole] here?
**A.** The relative cell viability was 1.03.

**Q.** With Clc1ccc(CCC(Cn2ccnc2)Sc2c(Cl)cccc2Cl)cc1 (configuration not stated) [Butoconazole nitrate] as the compound, how does the relative cell viability read?
**A.** Its relative cell viability is 1.14.

**Q.** How did the relative cell viability turn out when CCOC(=O)[C@H](CCc1ccccc1)N[C@@H](C)C(=O)N1[C@H](C(=O)O)C[C@@H]2CCC[C@@H]21 [Ramipril] was run?
**A.** Its relative cell viability is 0.96.

**Q.** Which relative cell viability does the source give for C=CC[N+]1([C@H]2C[C@H]3[C@@H]4CC[C@H]5C[C@H](O)[C@@H](N6CCOCC6)C[C@]5(C)[C@H]4CC[C@]3(C)[C@H]2OC(C)=O)CCCC1 [Rocuronium Bromide] here?
**A.** Its relative cell viability is 0.939.

From the supplement of paper PMC7184167
